From ChEMBL document CHEMBL1961873, “Compounds: GSK PKIS; Assays: Nanosyn kinase panel” (2012)

Molecular target: Rho-associated protein kinase 2 (Homo sapiens) (UniProt O75116)
Settings: at 1 µM

Rho-associated protein kinase 2 (Homo sapiens), sequence (O75116 whole entry, looked up): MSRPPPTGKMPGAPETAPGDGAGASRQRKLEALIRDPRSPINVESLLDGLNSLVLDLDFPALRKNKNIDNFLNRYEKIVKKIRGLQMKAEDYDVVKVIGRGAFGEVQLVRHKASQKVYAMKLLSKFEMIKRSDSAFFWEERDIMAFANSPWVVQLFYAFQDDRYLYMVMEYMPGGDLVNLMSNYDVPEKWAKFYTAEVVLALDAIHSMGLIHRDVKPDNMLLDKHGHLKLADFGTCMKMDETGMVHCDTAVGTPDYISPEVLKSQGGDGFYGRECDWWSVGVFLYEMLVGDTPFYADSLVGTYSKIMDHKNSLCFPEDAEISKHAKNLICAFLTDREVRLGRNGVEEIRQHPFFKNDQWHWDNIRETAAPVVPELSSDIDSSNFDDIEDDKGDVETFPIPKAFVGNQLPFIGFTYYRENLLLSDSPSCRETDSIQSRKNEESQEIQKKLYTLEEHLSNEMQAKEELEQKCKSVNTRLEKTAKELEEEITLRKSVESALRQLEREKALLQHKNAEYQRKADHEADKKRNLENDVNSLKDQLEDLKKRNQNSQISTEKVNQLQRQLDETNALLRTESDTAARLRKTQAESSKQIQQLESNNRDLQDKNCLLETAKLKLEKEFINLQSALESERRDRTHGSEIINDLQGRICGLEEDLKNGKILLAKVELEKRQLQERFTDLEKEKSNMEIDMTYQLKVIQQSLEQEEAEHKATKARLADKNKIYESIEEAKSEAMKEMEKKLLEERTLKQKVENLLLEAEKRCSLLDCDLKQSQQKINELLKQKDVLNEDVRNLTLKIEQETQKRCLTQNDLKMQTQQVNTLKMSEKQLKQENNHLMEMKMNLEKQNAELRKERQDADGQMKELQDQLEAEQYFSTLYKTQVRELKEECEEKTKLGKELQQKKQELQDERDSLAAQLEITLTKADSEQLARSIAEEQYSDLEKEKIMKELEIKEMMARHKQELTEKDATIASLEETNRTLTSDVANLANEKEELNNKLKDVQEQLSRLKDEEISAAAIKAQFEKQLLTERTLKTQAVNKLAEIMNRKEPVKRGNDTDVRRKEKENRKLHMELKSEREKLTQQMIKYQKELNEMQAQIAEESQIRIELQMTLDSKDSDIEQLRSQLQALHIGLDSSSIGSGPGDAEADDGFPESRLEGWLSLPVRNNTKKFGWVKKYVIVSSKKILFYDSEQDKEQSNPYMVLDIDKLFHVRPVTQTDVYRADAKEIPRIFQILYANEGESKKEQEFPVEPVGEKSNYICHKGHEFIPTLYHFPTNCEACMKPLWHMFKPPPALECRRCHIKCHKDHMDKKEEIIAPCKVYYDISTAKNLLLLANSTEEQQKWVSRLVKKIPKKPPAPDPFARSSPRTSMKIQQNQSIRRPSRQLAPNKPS

Row | SMILES | inhibition
1 | Fc1ccc(-c2nn3ccccc3c2-c2ccncc2)cc1 | 3.03%
2 | CCCN(CCS(C)(=O)=O)Cc1ccc(-c2ccc3ncnc(Nc4ccc(OCc5cccc(F)c5)c(Cl)c4)c3c2)o1 | 2.01%
3 | COc1cc(/C=N/Nc2ncnc3[nH]ncc23)ccc1O | 13.9%
4 | c1cc(-c2cnn3nc(N4CCOCC4)ccc23)nc(NC2CC2)n1 | 10.7%
5 | CN1CCC(n2cnc(-c3ccc(F)cc3)c2-c2ccnc(N)n2)CC1 | 5.69%
6 | Fc1ccc(-c2nn3ncccc3c2-c2ccnc(Nc3ccc4c(c3)OCCO4)n2)cc1 | 2.36%
7 | COc1ccc(-c2oc3ncnc(N)c3c2-c2ccc(NC(=O)Nc3cc(C(F)(F)F)ccc3F)cc2)cc1 | 41.8%
8 | CCN(CC)S(=O)(=O)c1ccc(OC)c(Nc2ncc(-c3ccccc3)o2)c1 | 2.3%
9 | Cc1ccc(O)cc1Nc1ccnc2cc(-c3ccccn3)ccc12 | 0.33%
10 | COc1ccc(-c2nn3ncccc3c2-c2ccnc(Nc3ccc4c(c3)OCCO4)n2)cc1 | 1.51%
11 | COc1cccc(-n2ncc3c(N/N=C/c4ccc(F)cc4)ncnc32)c1 | 6.14%
12 | CC1=C(C(=O)Nc2cc(Cl)c3[nH]ncc3c2)C(c2ccc(C(F)(F)F)cc2)CC(=O)N1 (stereo not drawn) | 85.8%
13 | COc1cccc(-c2c[nH]c3c(N/N=C/c4ccncc4)ncnc23)c1 | 11.7%
14 | CC(C)(CO)CNC(=O)c1ccc2c(c1)/C(=N/Nc1ccc(S(N)(=O)=O)cc1)C(=O)N2 | 10.3%
15 | NS(=O)(=O)c1ccc(N/N=C2\C(=O)Nc3ccc4ncccc4c32)cc1 | 60.3%
16 | CCn1c(-c2nonc2N)nc2cnc(Oc3cccc(NC(=O)c4ccc(N(C)C)cc4)c3)cc21 | 86%
17 | c1ccc(-c2nc3n(c2-c2ccc4c(c2)OCO4)CCC3)nc1 | 5.37%
18 | NC(=O)c1sc(-n2cnc3ccc(C(F)(F)F)cc32)cc1OCc1ccccc1Br | 4.98%
19 | COc1ccc(-c2cc3c(N)ncnc3o2)cc1 | 1.85%
20 | N#Cc1c(NC(=O)c2ccc(F)cc2)sc2c1CCCC2 | 2.62%

Molecular target: Ribosomal protein S6 kinase alpha-1 (Homo sapiens) (UniProt Q15418);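 note: values are mean percent inhibition of RSK1 measured in the GSK PKIS kinase inhibitor set screen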
Settings: at 0.1 µM

Ribosomal protein S6 kinase alpha-1 (Homo sapiens), sequence (Q15418 whole entry): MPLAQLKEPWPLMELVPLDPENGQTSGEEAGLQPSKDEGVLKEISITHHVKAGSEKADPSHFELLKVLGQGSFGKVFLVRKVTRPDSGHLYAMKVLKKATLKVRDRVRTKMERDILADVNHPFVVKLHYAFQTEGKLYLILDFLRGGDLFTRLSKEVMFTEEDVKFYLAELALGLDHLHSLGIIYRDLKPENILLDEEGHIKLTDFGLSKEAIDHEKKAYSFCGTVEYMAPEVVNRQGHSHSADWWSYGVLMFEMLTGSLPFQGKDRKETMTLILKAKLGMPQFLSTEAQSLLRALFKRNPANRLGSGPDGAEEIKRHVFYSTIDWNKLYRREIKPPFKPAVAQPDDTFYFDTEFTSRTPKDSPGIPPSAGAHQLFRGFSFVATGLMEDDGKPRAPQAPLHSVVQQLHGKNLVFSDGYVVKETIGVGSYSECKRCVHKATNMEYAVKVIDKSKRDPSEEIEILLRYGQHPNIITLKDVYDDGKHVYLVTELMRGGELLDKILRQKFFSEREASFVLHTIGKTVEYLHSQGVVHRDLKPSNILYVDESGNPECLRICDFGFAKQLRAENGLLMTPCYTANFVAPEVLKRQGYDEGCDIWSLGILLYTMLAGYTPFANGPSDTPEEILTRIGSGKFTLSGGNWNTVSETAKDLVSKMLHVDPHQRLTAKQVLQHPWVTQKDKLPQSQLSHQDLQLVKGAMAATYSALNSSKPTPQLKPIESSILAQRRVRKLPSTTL

Row | SMILES | inhibition
21 | c1ccc(COc2ccc(Nc3ncnc4ccc(-c5ccco5)cc34)cc2)cc1 | -0.1%
22 | COC(=O)Nc1nc2ccc(S(=O)(=O)c3ccc(NC(=O)Nc4cc(C(F)(F)F)ccc4F)cc3)cc2[nH]1 | 1.38%
23 | CN(C)CCOc1ccc(-c2nc(-c3ccncc3)c(-c3ccc4c(c3)CC/C4=N\O)[nH]2)cc1 | 2.14%
24 | CS(=O)(=O)CCNCc1ccc(-c2ccc3ncnc(Nc4ccc(OCc5ccccc5)c(C(F)(F)F)c4)c3c2)o1 | 0.89%
25 | COc1cc2ncn(-c3cc(OCc4ccccc4C(F)(F)F)c(C(=O)N(C)C)s3)c2cc1OC | -0.72%
26 | CC(C)COC(=O)c1ccc2c(c1)/C(=C/Nc1ccc(S(N)(=O)=O)cc1)C(=O)N2 | 6.23%
27 | CCc1nn2ncccc2c1-c1ccnc(NC2CC2)n1 | 1.29%
28 | CN1CCC(n2cnc(-c3ccc(F)cc3)c2-c2ccnc(Nc3ccccc3)n2)CC1 | 1.76%
29 | FC(F)(F)c1cccc(-c2nn3ncccc3c2-c2ccnc(Nc3ccc4c(c3)OCCO4)n2)c1 | 1.14%
30 | COc1ccc2[nH]c3c4[nH]c5ccc(OC)cc5c4c4c(c3c2c1)C(=O)NC4=O | 53.9%
31 | CNC(=O)c1cccc(C#Cc2cncnc2Nc2ccc(OCc3cccc(F)c3)c(Cl)c2)c1 | 1.04%
32 | COc1cc(N2CCN(C(C)C)CC2)ccc1Nc1nc(Nc2ccc(F)cc2C(N)=O)c2cc[nH]c2n1 | 22%
33 | Fc1ccc(-c2cc(-c3c[nH]nc3-c3ccccn3)ccn2)cc1 | 1.71%
34 | COc1cc2c(cc1Nc1nc(Nc3ccsc3C(N)=O)c3cc[nH]c3n1)N(C(=O)CN(C)C)CCC2(C)C | 23.2%
35 | Fc1ccc(-c2nn3ccccc3c2-c2ccncc2)cc1 | 1.48%
36 | CCCN(CCS(C)(=O)=O)Cc1ccc(-c2ccc3ncnc(Nc4ccc(OCc5cccc(F)c5)c(Cl)c4)c3c2)o1 | 1.36%
37 | COc1cc(/C=N/Nc2ncnc3[nH]ncc23)ccc1O | 1.89%
38 | c1cc(-c2cnn3nc(N4CCOCC4)ccc23)nc(NC2CC2)n1 | 2.23%
39 | CN1CCC(n2cnc(-c3ccc(F)cc3)c2-c2ccnc(N)n2)CC1 | 1.08%
40 | Fc1ccc(-c2nn3ncccc3c2-c2ccnc(Nc3ccc4c(c3)OCCO4)n2)cc1 | 1.15%
41 | COc1ccc(-c2oc3ncnc(N)c3c2-c2ccc(NC(=O)Nc3cc(C(F)(F)F)ccc3F)cc2)cc1 | 10.5%
42 | CCN(CC)S(=O)(=O)c1ccc(OC)c(Nc2ncc(-c3ccccc3)o2)c1 | 0.82%
43 | Cc1ccc(O)cc1Nc1ccnc2cc(-c3ccccn3)ccc12 | 1.44%
